Most compounds without a hit are left out; they make up all but 4.1% or so of the library.
DAX1 inh-1 – DAX1 (NR0B1) inhibitors, primary screen, cell-based, HEK293, Gal4-DAX1, luciferase luminescence; 0.99% of 340,000 active; HEK293 Gal4-DAX1 luciferase reporter; inhibition, % at 6.75 µM; Nuclear receptor subfamily 0 group B member 1 (Homo sapiens), P51843;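 active means inhibition above the mean over all tested compounds plus 3 SD, cut at about 4.2% in these data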;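 further: 0% = DAX1-transfected cells with DMSO and 100% = empty-vector control cells with DMSO; inhibition shows as a rise in luminescence from relieved DAX1 repression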
DAX1 inh-2 – DAX1 (NR0B1) inhibitors on StAR promoter, primary screen, cell-based, luminescence, SF-1 (NR5A1), full-length DAX-1 | HEK293T StAR-luciferase reporter, SF-1/DAX-1 repression relief | inhibition, % at 6.8 µM | 1.1% of 370,000 active | AID 652010, 2013;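 active means inhibition above the mean over all tested compounds plus 3 SD, cut at about 3.6% in these data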;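 further: 0% = DAX-1 cells with DMSO and 100% = cells lacking DAX-1 with DMSO; higher inhibition means more luminescence from relief of DAX-1 repression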
hgDAF-12 ag – H. glycines DAF-12 receptor agonists, primary screen, cell-based, luminescence, HEK293, GAL4 fusion, UAS-luciferase; Nuclear hormone receptor DAF-12 (Heterodera glycines), GAL4 fusion; HEK293 GAL4-hgDAF12 UAS-luciferase reporter, agonist luminescence; normalized to butyrate control; activation, % at 6.8 µM; 1.8% of 370,000 active;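 active means activation above a cutoff set at the mean of all screened compounds plus 3 SD, cut at about 10% in these data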;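 further: 0% = DMSO wells and 100% = sodium butyrate wells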
hcDAF12 agonist – H. contortus DAF-12 nuclear receptor activators, primary screen, cell-based, luminescence, HEK293, lit1-tk-luc reporter; HEK293 hcDAF-12 lit1-tk-luc reporter; 0% DMSO, 100% Δ7-dafachronic acid; activation, % at 6.8 µM; 1.4% of 370,000 active; AID 652067, 2013;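 active means activation above the mean of all tested compounds plus 3 SD, cut at about 5.5% in these data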;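 further: 100% = response to 3 µM Δ7-dafachronic acid high control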
ssDAF-12 act – S. stercoralis DAF-12 nuclear receptor activators, primary screen, cell-based, luminescence, HEK293, GRIP1 co-expression, lit1-tk-luc; Nuclear hormone receptor DAF-12 (Strongyloides stercoralis); HEK293 ssDAF-12/GRIP1 lit1-tk-luc reporter; % of 3 µM dafachronic acid response; activation, % at 6.8 µM; 1% of 370,000 active;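 active means activation above the mean over all tested compounds plus 3 SD, cut at about 0.9% in these data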;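 further: 0% = DMSO-only wells and 100% = 3 µM delta7-dafachronic acid wells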
DAX1 inh confirm – DAX1 (NR0B1) inhibitors relieving SF-1 repression, confirmation, cell-based, luminescence, HEK293T, full-length DAX-1, SF-1 activated StAR promoter. shares compounds with DAX1 inh-2. HEK293T StAR-promoter luciferase reporter, SF-1/DAX-1 repression. inhibition, % at 6.8 µM. 87% of 2,400 active. AID 652134, 2013;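 active means inhibition above the average of every tested compound plus 3 SD, cut at about 3.8% in these data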;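 further: 0% = DAX-1 cells with DMSO and 100% = no DAX-1 control cells with DMSO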
Target sequence (P51843 whole entry, looked up): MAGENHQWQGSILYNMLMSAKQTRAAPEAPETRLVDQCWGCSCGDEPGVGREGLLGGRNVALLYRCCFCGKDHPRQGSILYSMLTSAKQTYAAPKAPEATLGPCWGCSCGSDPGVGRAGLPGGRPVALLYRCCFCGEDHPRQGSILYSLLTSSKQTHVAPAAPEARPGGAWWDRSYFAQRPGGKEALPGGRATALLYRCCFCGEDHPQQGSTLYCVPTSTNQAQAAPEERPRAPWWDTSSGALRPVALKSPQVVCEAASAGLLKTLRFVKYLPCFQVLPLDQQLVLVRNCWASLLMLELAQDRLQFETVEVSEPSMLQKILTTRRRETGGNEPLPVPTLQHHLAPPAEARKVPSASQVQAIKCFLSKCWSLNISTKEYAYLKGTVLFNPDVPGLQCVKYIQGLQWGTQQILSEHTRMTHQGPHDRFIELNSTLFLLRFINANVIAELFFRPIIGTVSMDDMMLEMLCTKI
SF1 mutant ctr – StAR reporter signal changes without DAX1, counter-screen for DAX1 inhibitor project, cell-based, luminescence, AF-2 mutant SF-1, transactivation. 78% of 2,400 active. HEK293 StAR-luciferase, SF-1 AF2 mutant. shares compounds with DAX1 inh-2. inhibition, % at 6.8 µM;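 active means inhibition above the mean of all tested compounds plus 3 SD, cut at about 3% in these data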;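 further: 0% = DAX-1 transfected cells with DMSO and 100% = cells without DAX-1 with DMSO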
* marks the source's active call; other numbers are inactive results; . = no result shown.

SMILES	DAX1 inh-1	DAX1 inh-2	hgDAF-12 ag	hcDAF12 agonist	ssDAF-12 act	DAX1 inh confirm	SF1 mutant ctr
CCc1nnc(NC(=O)CN2CCCC(C)C2)s1 (stereo not drawn)	0	0	-2	-2	-1	.	.
Nc1c(C(=O)Nc2ccc3c(c2)OCCO3)nnn1Cc1cccc(Cl)c1	0	5.2*	3	2	-1	11*	4.3*
Cc1ccc(OCC(=O)Nc2ccc(Cl)cc2)c([N+](=O)[O-])n1	3	6.2*	11*	1	0	10*	7.5*
Nc1[nH]c(C(=O)c2ccccc2)c(-c2ccccc2[N+](=O)[O-])c1C(=O)NCCc1c[nH]c2ccccc12	.	-3	-3	1	-1	.	.
CCOC(=O)N1CCN(C(=O)C[C@H]2C[C@@]3(C(=O)OC)C(=C[C@H](C4CCCC4)O[C@@H]3C)N(Cc3ccc(Cl)cc3Cl)C2=O)CC1	.	-2	1	0	-2	.	.
COc1ccc2nc(N3CCN(C(=O)C4COc5ccccc5O4)CC3)sc2c1 (stereo not drawn)	0	7.1*	10	2	-1	11*	5.5*
O=C(Nc1nccs1)c1ccc(N2CCOCC2)c([N+](=O)[O-])c1	3	7.0*	9	3	0	8.4*	5.4*
COc1ccc(C(=O)Nc2ccc3[nH]ccc3c2)cc1OC	3	2	6	1	-1	.	.
Cc1ccc(C)c(OCc2cc(C(=O)N3CCOCC3)no2)c1	1	5.7*	7	5	0	5.3*	4.7*
Cc1ccc2occ(/C=N/NC(=O)c3ccccc3O)c(=O)c2c1	1	10*	5	6.4*	0	7.3*	7.6*
O=C1COc2ccccc2C(c2nc3ccccc3[nH]2)N1Cc1ccccc1 (stereo not drawn)	.	-2	1	1	0	.	.
Cc1ccnc(NC(=O)c2cc(S(=O)(=O)NCc3ccccc3)ccc2C)c1	1	1	4	0	0	.	.
CCOC(=O)CNC(=O)CSc1nnc(-c2ccc(C(C)(C)C)cc2)n1-c1ccc(Cl)cc1	.	0	-3	-3	-1	.	.
O=C(c1ccncc1)N1CCN(S(=O)(=O)c2cccc(C(F)(F)F)c2)CC1	-1	0	-2	-1	-1	.	.
O=C(/C=C/c1ccccc1)Nc1cccc(C(=O)NCc2ccccc2)c1	.	0	2	-2	-1	.	.
O=C(NCCc1cccc(Cl)c1)c1ccc2c(c1)OCO2	-1	11*	10	5.6*	1	13*	6.8*
O=C1/C(=C/c2cccs2)CCC/C1=C\c1cccs1	4	6.8*	12*	6.2*	0	13*	11*
Nc1c(C(=O)Nc2ccc3c(c2)OCCO3)nnn1Cc1ccccc1Cl	0	7.0*	7	2	-1	9.1*	5.5*
COC(=O)c1cccc(NC(=O)c2cccnc2C(=O)O)c1C	-1	0	1	0	-1	.	.
Cc1c(NC(=O)CN2C(=O)NC3(CCC(C)CC3)C2=O)c(=O)n(-c2ccccc2)n1C (stereo not drawn)	-1	0	1	-1	-2	.	.
CCOc1cccc(C2C(C(=O)c3ccc(C)o3)=C(O)C(=O)N2c2nnc(C)s2)c1 (stereo not drawn)	0	6.5*	2	1	-1	6.0*	3.8*
CCn1cc(Cl)c(C(=O)Nc2ccc3c(c2)OCCO3)n1	1	6.1*	13*	2	1	9.7*	5.5*
CCCNC(=O)c1noc2c1CCc1ccccc1-2	0	4.5*	8	2	0	2	3.0*
COc1ccc(O)c(C(=O)CC(=O)c2ccncc2)c1	2	4.7*	12*	1	-1	5.7*	3.6*
CN1CCN(C(=O)c2ccc3c(Cl)c4c(nc3c2)CCCC4)CC1	0	5.8*	1	0	-1	4.8*	2
SMILES	DAX1 inh-1	DAX1 inh-2	hgDAF-12 ag	hcDAF12 agonist	ssDAF-12 act	DAX1 inh confirm	SF1 mutant ctr
Cc1ccnc(NC(=O)c2ccc(OCC3CCCO3)cc2)c1 (stereo not drawn)	-2	6.8*	9	5	0	4.5*	0
CCCOc1ccc(C(=O)Nc2ccc3c(c2)OCO3)cc1	1	10*	7	2	0	9.6*	4.9*
CCC(C)Nc1nc(C)nc2c1nnn2Cc1ccccc1 (stereo not drawn)	.	1	-2	-2	-1	.	.
CCCCNC(=O)C1(C)CCC(=O)N1C1CC1 (stereo not drawn)	.	0	2	0	-1	.	.
Cc1c(NS(=O)(=O)c2cc(C(=O)NCC3CCCO3)cc(Cl)c2Cl)c(=O)n(-c2ccccc2)n1C (stereo not drawn)	1	0	0	1	-1	.	.
Cc1cc(=O)[nH]c(SCC(=O)Nc2cccc(C)c2C)n1	.	-2	-3	-1	-2	.	.
CNC(=O)[C@@H]1CC=C[C@@H]2CCN(c3ccccc3)C(=O)[C@@H]21	.	.	6	0	-1	.	.
CC1(C)Cc2cccc(OCC(=O)NCCc3ccccc3)c2O1	1	5.1*	-1	-1	0	4.5*	3.1*
Cc1ccc(-n2ncc3c(N4CCCC(C)C4)ncnc32)c(C)c1 (stereo not drawn)	2	4.8*	11*	2	0	7.2*	5.5*
CNC(=S)Nc1ccc2[nH]c(=O)[nH]c2c1	0	0	-1	-1	-1	.	.
CN(CCCOC(=O)c1cc2ccccc2o1)C1CN(Cc2cn(Cc3ccc([N+](=O)[O-])cc3)nn2)S(=O)(=O)C1 (stereo not drawn)	.	0	3	0	-1	.	.
Cc1cccc(NS(=O)(=O)c2ccc(C(=O)NCC3(N4CCCCC4)CCCCC3)cc2)c1C	1	7.3*	2	4	0	9.7*	6.6*
COc1ccc(N2C(=O)c3ccccc3NC23CCCCC3)cc1	1	4.5*	12*	3	0	13*	6.5*
COc1ccc(NC(=O)Nc2nnc(-c3cccs3)s2)cc1	1	1	4	2	-1	.	.
COc1ccc(NC(=O)CN(C)CC(=O)NCC(=O)Nc2ccc(F)cc2)cc1	-1	0	4	2	-1	.	.

Source: PubChem (The Scripps Research Institute Molecular Screening Center)
